Screens deposited in PubChem by Broad Institute.
The list is a sample of the results.
aSyn 5UTR act: Activators working through SNCA 5'UTR binding (MLPCN); alpha-synuclein 5'UTR reporter, activators screen; activity score, % (tested at 7.5 µM), hits read low; 7.1% of 300,000 active; AID 1814; in the data active = activity score below about -60%
Starred values were filed as active, the others as inactive.

SMILES	aSyn 5UTR act
CC1(C)Cc2c(c(N3CCOCC3)nc3sc4c(NCc5ccccc5)nnnc4c23)CS1	68.2
N#CC(=C1CCCC1)c1nc(-c2ccccc2)cs1	-186.6*
Cc1ccc2c(CNCc3ccccc3)cc(=O)oc2c1	-64.8*
Cc1ccc(C(=O)Nc2ncc3c(Cl)cccc3n2)cc1	64.5
c1ccc(OCCOc2cccc3cccnc23)cc1	-93.6*
COc1ccc(-c2nn(-c3ccccc3)cc2/C=N/NC(N)=S)cc1OC	90.2
COc1ccc(COc2ccc3c(C)cc(=O)oc3c2)cc1	-131.2*
Cc1cccc(N=Nc2cnc(N)s2)c1	-109.1*
Cc1coc2c1C(=O)C(=O)c1c-2ccc2c(C)cccc12	-64.2*
Brc1ccc(-c2csc(/N=C/N3CCCC3)n2)cc1	-94.2*
BrC(=C\c1ccccc1)/C=N/Nc1nc2ccccc2[nH]1	-158.4*
c1ccc(CSc2ccc(-c3ccccn3)nn2)nc1	-62.1*
O=C(c1ccc(Cl)cc1)N1CCCCC(Sc2nnc(-c3ccc4c(c3)OCO4)o2)C1=O (stereo not given)	92.0
CCOC(=O)CC(=O)CSc1ncnc2c1cnn2-c1ccccc1	-104.5*
O=C(CSCc1cccc(F)c1)NCc1ccccc1	-74.8*
Cc1c(C(=O)Nc2ccc(Cl)cn2)oc2ccccc12	-91.0*
Brc1ccccc1C1CC(c2ccccc2)=Nc2ccccc2N1 (stereo not given)	-203.0*
Cc1cccnc1NC(=O)c1sc2ccccc2c1Cl	-70.3*
Cc1cccc(NC(=S)NC(=O)c2ccc(Br)o2)c1C	-74.1*
CC(=O)Oc1cccc(C(=O)Nc2ccc(NC(=O)c3cccs3)cc2)c1	-106.5*
COc1ccc(S(=O)(=O)N2Cc3ccccc3CC2C(=O)Nc2nccs2)cc1OC (stereo not given)	-149.5*
CCOc1ccc(N=c2scc(-c3ccccc3)n2CCO)cc1	-103.5*
O=c1c(Cl)c(N2CCCCC2)cnn1-c1nc2ccccc2[nH]1	93.2
COc1cccc(-c2nnc(-c3ccccc3[N+](=O)[O-])o2)c1	-136.4*
CCOc1ccc(N(CC(=O)Nc2cccc(C)c2)S(C)(=O)=O)cc1	-85.7*
SMILES	aSyn 5UTR act
CSc1ccccc1NC(=O)COc1ccc(Cl)cc1C	-63.2*
Cc1cc(CN(C)C(=O)CCc2nnc(Cc3cccc(C(F)(F)F)c3)o2)on1	-79.0*
Cc1ccc(O)c(C(=O)/C=C/c2ccc3c(c2)OCCO3)c1	-82.4*
Cc1ccc(C(=O)Nc2nc3ccccc3c(=O)s2)cc1	-189.9*
CCCCC(=O)Nc1nc2ccc(C(=O)OC)cc2s1	-113.8*
CC1(C)Oc2ccc(NC(=O)c3ccco3)cc2O1	-168.1*
Oc1cccc(/C=N/Nc2ccc(Cl)nn2)c1	-170.9*
CCn1c2ccccc2c2cc(NC(=O)CSc3nnc(-c4ccccc4)o3)ccc21	-155.4*
CC(C)CN(C(=O)c1ccc(=O)n(C)n1)c1nc2ccccc2s1	-109.3*
COc1ccc(-c2cc(=O)c3ccccc3o2)cc1	-216.0*
Cc1ccc(NC(=S)NNC(=S)Nc2ccc(C)cc2C)cc1	112.8
CN1C(=O)S/C(=C\c2ccc(-n3cncn3)cc2)C1=O	-93.2*
c1ccc(CSc2ccc(-c3cccs3)nn2)cc1	-107.5*
COc1ccc2cc(C(=O)NCc3ccccc3)[nH]c2c1	-65.5*
CCCCc1nnc(NC(=O)C2CCCO2)s1 (stereo not given)	-85.5*
Cc1ccc2c(c1)=C(c1sc(N(C)c3ccc(O)cc3)nc1O)C(=O)N=2	-68.4*
COC(=O)c1c(C)[nH]c(C(=O)/C=C/c2cccc(Cl)c2)c1C	-232.1*
CCO[C@@H]1OC(C(=O)Nc2ccccc2)=C[C@H](c2coc3ccccc3c2=O)[C@H]1CCCO	50.1
O=C(Cc1ccc(Cl)cc1)Nc1ncc([N+](=O)[O-])s1	-131.1*
COCCNc1nnc(SC(C)C(=O)Nc2ccc(-c3nc4ccc(C)cc4s3)cc2)s1 (stereo not given)	-78.9*
N/C(=N\OC(=O)c1cccs1)c1ccc(Cl)cc1	-104.0*
CCSc1nnc(NC(=O)c2cccs2)s1	-137.5*
O=C(Nc1nc(-c2cccs2)cs1)c1ccc(Cl)s1	-146.5*
CCOc1ccccc1-c1nn2c(Cc3ccccc3)nnc2s1	-65.8*
CSc1nc(N)c(C(=O)Nc2ccc([N+](=O)[O-])cc2)s1	-66.2*
SMILES	aSyn 5UTR act
CCCC(=O)NC(c1ccccc1Cl)c1ccc2cccnc2c1O (stereo not given)	68.3
CC(C)(C)c1ccc(OCCCC(=O)N2CCOCC2)cc1	-104.0*
COc1ccccc1N1C(=O)C(Cl)=C(Nc2ccccc2O)C1=O	-126.9*
O=C(O)c1ccc(-c2noc(-c3ccccc3C(F)(F)F)n2)cc1	-108.8*
CCOC(=O)c1cnc(-c2ccccc2)nc1N(C)C	-241.3*
CCOc1ccc(/C=N/Nc2ccccn2)cc1OC	-176.7*
Cc1nn(Cc2ccccc2)c(Cl)c1C(=O)NCCc1ccccc1	-135.4*
O=C(NC1CCCC1)c1cc(-c2cccs2)on1	-342.7*
O=C(c1ccccc1)N1CCN(CC#Cc2ccccc2)CC1	-65.5*
CC(C)Cc1ccc(/C=C/C(=O)N2CCCCC2)cc1	-121.0*
COc1cc(CNc2ccccc2SC)ccc1O	-72.2*
COc1ccc(-c2cc3ccc(O)cc3oc2=O)cc1	-63.6*
Cc1ccc(NC(=O)c2scc3c2CCCC3)cc1	-90.1*
CC1CCC(NC(=O)Cn2ncc3ccccc32)CC1 (stereo not given)	-113.3*
COc1cccc(/C=N/NC(=O)NC2CCCCC2)c1O	-96.6*
Cn1ccsc1=NC(=O)c1ccc(CS(C)(=O)=O)cc1	-66.3*
CCCN1CCN(c2ncnc3c2nnn3Cc2ccccc2)CC1	-69.3*
COc1ccc(CCC(=O)Nc2sccc2C#N)cc1	-156.0*
CCc1nnc(NC(=O)c2ccc3c(c2)C(=O)N(CC(C)C)C3=O)s1	-88.4*
Clc1ccsc1-c1ccc2ccccc2n1	-113.3*
C(=N\Nc1ccccn1)/c1ccc(N2CCOCC2)cc1	-182.4*
CCOc1c(OC(C)=O)ccc(/C=C/c2ccc3cccc(OC)c3n2)c1[N+](=O)[O-]	-75.7*
CC(C)c1ccc(/C=C2\SC(=O)N(CC(=O)NC3CCS(=O)(=O)C3)C2=O)cc1 (stereo not given)	-89.8*
O=c1oc(Nc2ccccc2Cl)nc2ccccc12	-90.6*
Cc1cc2nc(-c3cccnc3SCC(=O)NC3CC3)[nH]c2cc1C	-114.8*
SMILES	aSyn 5UTR act
CCCC(=O)Nc1ccc(NC(=O)c2cccc(OC)c2)nc1	-159.8*
CCc1ccc2nc(N3CCN(C(=O)C(C)(C)C)CC3)sc2c1	-97.8*
COc1ccccc1-c1nc(-c2ccc(Br)o2)no1	-95.3*
C/C(CC(=O)NCc1ccccc1Cl)=N/NC(=O)c1ccccn1	-115.9*
CN(C)/C=C/C(=O)c1ccc(Oc2ccccc2)cc1	-136.4*
Cc1ccc(NC(=O)Nc2ncccc2C)cc1	-162.9*
Fc1cccc(Nc2ncnc3c2cnn3-c2ccccc2)c1	-172.8*
Nc1oc2ccccc2c(=O)c1-c1ccc2c(c1)OCO2	-74.6*
COc1ccc(-c2ccc(SCC(=O)NC3CCCCC3)nn2)cc1	-83.0*
N=C1SCC(=O)N1c1nc(-c2ccccc2)cs1	-159.5*
O=C(Nc1ccon1)c1cc2c(s1)CCCC2	-113.3*
Cc1cc(N2CCOCC2)ccc1/C=C1/SC(=O)NC1=O	-66.6*
O=C(c1ccccc1)c1ccc2cc(O)ccc2c1	-231.0*
COC(=O)c1c(C)[nH]c(C(=O)/C=C/c2ccc(C)cc2)c1C	-73.0*
